{"source": "PubChem BioAssay AID504434", "about": "(National Center for Advancing Translational Sciences (NCATS), 2011)", "test": "Secondary Assay for lipid storage modulators: AML12 cell LDSA assay for probe SAR", "conditions": "AML12 lipid droplet accumulation, BODIPY 493/503 imaging, oleate", "from_the_text": "NIH Molecular Libraries Probe Production Centers Network [MLPCN] NIH Chemical Genomics Center [NCGC] MLPCN Grant: 1 R03 MH085686-01 Assay Submitter (PI): Beller, Mathias; Max-Planck-Institut fur Biophysikalische Chemie NCGC Assay Overview: Storing lipids as a reservoir for energy or the anabolism of elementary metabolites is a common feature of probably all cells and is conserved from bacteria to humans. The universal cellular lipid storage organelle is the so-called lipid storage droplet (LD). Although ubiquitous, LDs share a simple structure composed of a hydrophobic core that harbors the storage lipids, which is shielded by a droplet-specific phospholipid monolayer to which proteins are attached. The current model of LD biogenesis involves an incorporation of the lipid core into the membrane leaflets of the endoplasmic reticulum (ER) followed by a subsequent budding-like maturation of a LD, which ultimately pinches off. […]\nNCGC Assay Protocol Summary: The assay was performed with AML12 cells, using an oleic acid feeding protocol similar to the S3 assay. […] Fluorescence was detected by excitation of the fluorophores with a 488-nm laser on an Acumen Explorer (TTP Lab Tech). […] Cells were detected using channel 3 (575-640 nm) with 5-um width and 100-um depth filters. The ratio of the number of objects in PMT channel 2 over the number of objects in PMT channel 3 was also calculated. […]", "note": "Results filed as inconclusive are left out. The source made the active and inactive calls. Calls follow the shape of the dose curve; as a rule, active = well fitted curve in the direction sought with a large enough effect; inconclusive = small, poorly fitted or top-dose-only effect, or effect the other way, or another doubt; inactive = no such curve, though single readings can be large or run the other way."}
{"molecule": "CCC/C=C/C/C=C/C=C/C=N/NN=O", "values": [{"measurement": "Potency", "result": "499 nM (active)"}]}
